Test results as given in ChEMBL document CHEMBL3988442, “University of Dundee, Small-Polar-MMV Screening Library” (2021).
For some assays here: Potency and affinity values are given separately.

Columns and labels:
Design in all cases: scale not given: direction of the effect not stated beside the values
[1] = target: Protein translocase subunit SecA (Escherichia coli (strain K12)) (UniProt P10408); test: Assay to Identify E. coli SecA ATPase Inhibitors; assay type: functional; conditions: 30 µM
[2] = target: T1, Ubiquitin-activating enzyme e1, putative (Leishmania donovani (strain BPK282A1)) (UniProt E9BSI1); test: Leishmania donovani Ubiquitin Activating Enzyme (LdE1); assay type: functional; conditions: 30 µM
T1 sequence (whole entry): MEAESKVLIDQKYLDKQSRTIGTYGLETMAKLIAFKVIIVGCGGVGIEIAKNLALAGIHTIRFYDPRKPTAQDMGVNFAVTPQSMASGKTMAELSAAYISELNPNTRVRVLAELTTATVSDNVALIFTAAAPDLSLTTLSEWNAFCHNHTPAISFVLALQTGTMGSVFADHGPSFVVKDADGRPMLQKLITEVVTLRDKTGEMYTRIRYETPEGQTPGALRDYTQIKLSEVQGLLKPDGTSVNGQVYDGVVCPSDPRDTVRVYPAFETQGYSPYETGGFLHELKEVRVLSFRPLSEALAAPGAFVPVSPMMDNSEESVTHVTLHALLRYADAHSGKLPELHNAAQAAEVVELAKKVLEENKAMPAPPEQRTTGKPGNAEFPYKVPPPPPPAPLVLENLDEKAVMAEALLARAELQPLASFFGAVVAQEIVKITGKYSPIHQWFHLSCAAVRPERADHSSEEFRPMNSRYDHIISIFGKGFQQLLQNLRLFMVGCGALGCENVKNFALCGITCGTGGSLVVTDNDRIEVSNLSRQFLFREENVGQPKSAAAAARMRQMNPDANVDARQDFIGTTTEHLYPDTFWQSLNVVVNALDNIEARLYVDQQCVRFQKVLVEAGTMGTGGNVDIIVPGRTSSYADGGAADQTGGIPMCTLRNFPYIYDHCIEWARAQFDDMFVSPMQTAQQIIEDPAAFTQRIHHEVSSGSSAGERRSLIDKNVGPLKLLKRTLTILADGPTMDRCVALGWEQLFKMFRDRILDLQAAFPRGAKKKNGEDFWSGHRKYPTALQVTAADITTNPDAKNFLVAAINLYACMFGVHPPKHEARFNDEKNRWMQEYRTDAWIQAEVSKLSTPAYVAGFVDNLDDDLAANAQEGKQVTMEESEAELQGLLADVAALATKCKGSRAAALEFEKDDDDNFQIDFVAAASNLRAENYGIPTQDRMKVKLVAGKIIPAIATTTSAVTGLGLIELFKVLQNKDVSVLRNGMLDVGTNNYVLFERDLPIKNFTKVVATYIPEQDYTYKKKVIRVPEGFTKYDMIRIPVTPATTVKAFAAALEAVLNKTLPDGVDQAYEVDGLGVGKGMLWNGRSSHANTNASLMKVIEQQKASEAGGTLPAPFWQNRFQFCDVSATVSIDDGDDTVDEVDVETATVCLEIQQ

[3] = target: AMP-activated protein kinase, AMPK (Homo sapiens) (UniProt P54646+O43741+P54619+Q9UGJ0+Q9Y478+Q13131+Q9UGI9); test: AMP-dependent Kinase enzyme assay. An in vitro enzyme assay that detects ADP turnover that is directly proportional to AMPK activity. This uses naive AMPK that is activated during the assay with MK-8722; assay type: functional; conditions: 30 µM
[4] = target: Sialic acid-binding Ig-like lectin 9 (Homo sapiens) (UniProt Q9Y336); test: Hs-Siglec9 ALPHAscreen SOP 20170721; conditions: 10 µM
[5] = test system: Trypanosoma cruzi; test: Trypanosoma cruzi phosphomannomutase and mannose-1-phosphate guanylyltransferase assay; assay type: functional; conditions: 10 µM
[6] = target: T2, Arginase-2, mitochondrial (Homo sapiens) (UniProt P78540); test: in vitro enzyme assay to detect the production of urea directly proportional to the activity of Arginase II; assay type: functional; conditions: 33.3 µM; further: in the data most compounds retested in dose-response had high values
T2 sequence (whole entry): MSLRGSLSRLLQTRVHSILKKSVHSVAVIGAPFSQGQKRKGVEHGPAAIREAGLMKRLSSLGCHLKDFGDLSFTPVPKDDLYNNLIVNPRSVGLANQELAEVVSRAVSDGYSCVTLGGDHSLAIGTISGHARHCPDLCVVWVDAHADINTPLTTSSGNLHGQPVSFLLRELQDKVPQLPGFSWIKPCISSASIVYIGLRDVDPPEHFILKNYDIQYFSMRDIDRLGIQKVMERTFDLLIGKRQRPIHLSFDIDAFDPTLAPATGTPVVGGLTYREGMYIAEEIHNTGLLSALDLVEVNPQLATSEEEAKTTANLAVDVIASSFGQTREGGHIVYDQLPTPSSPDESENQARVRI

[7] = target: T3, Proteasome subunit beta (Trypanosoma cruzi) (UniProt O96673); test: Trypanosoma cruzi proteasome chymotrypsin-like activity (TcProtChymo) assay.; further: in the data most compounds retested in dose-response had high values; assay type: functional; conditions: 9.37 µM
T3 sequence (whole entry): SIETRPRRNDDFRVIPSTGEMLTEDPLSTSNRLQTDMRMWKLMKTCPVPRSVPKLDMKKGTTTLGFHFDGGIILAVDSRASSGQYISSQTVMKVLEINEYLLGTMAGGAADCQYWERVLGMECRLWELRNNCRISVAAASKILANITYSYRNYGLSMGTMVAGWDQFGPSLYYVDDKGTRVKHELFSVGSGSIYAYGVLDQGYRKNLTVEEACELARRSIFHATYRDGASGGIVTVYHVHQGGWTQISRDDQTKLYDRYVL

[8] = species: Homo sapiens; test: To identify inhibition of the IFN signalling (Jak-Stat) pathway via expression of an eGFP reporter gene under the control of an IFN-stimulated response element (ISRE) containing MxA promoter.; assay type: functional; conditions: 30 µM
[9] = target: T4, Tyrosyl-tRNA synthetase, putative (Trypanosoma cruzi (strain CL Brener)) (UniProt Q4DSP6); test: Trypanosoma cruzi tyrosyl tRNA synthetase (TcYRS) _High Tyrosine SOP; assay type: functional; conditions: 30 µM; further: in the data most compounds retested in dose-response had high values
T4 sequence (whole entry): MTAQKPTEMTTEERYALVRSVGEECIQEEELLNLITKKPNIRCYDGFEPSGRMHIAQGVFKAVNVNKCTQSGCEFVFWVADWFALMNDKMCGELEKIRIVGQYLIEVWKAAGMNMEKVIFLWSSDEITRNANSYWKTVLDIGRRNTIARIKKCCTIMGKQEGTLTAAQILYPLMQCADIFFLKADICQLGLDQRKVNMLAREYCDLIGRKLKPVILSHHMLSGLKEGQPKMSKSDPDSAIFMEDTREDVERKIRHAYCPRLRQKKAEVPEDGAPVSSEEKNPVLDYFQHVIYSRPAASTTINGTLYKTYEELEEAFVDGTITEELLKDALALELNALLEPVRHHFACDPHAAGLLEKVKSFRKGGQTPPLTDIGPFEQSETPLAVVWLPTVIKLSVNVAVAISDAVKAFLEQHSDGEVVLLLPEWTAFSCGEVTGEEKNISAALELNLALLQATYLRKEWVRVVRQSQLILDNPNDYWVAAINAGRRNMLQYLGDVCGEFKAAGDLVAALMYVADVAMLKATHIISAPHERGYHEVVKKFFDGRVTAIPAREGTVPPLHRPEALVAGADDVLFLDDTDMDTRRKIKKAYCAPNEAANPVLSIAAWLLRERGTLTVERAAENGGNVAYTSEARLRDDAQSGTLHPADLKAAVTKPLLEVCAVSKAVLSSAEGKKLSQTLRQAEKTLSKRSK

[10] = target: T4, Tyrosyl-tRNA synthetase, putative (Trypanosoma cruzi (strain CL Brener)); test: Trypanosoma cruzi tyrosyl tRNA synthetase (TcYRS) SOP; assay type: functional; conditions: 30 µM
[11] = target: Chromo domain-containing protein 1 (Saccharomyces cerevisiae (strain ATCC 204508 / S288c) (Baker's yeast)) (UniProt P32657); test: ScCHD-1 Enzyme Inhibition Assay; assay type: functional; conditions: 30 µM; further: in the data most compounds retested in dose-response had high values
Sequence of Chromo domain-containing protein 1 (Saccharomyces cerevisiae (strain ATCC 204508 / S288c) (Baker's yeast)) (P32657 whole entry, the tested form may be a part): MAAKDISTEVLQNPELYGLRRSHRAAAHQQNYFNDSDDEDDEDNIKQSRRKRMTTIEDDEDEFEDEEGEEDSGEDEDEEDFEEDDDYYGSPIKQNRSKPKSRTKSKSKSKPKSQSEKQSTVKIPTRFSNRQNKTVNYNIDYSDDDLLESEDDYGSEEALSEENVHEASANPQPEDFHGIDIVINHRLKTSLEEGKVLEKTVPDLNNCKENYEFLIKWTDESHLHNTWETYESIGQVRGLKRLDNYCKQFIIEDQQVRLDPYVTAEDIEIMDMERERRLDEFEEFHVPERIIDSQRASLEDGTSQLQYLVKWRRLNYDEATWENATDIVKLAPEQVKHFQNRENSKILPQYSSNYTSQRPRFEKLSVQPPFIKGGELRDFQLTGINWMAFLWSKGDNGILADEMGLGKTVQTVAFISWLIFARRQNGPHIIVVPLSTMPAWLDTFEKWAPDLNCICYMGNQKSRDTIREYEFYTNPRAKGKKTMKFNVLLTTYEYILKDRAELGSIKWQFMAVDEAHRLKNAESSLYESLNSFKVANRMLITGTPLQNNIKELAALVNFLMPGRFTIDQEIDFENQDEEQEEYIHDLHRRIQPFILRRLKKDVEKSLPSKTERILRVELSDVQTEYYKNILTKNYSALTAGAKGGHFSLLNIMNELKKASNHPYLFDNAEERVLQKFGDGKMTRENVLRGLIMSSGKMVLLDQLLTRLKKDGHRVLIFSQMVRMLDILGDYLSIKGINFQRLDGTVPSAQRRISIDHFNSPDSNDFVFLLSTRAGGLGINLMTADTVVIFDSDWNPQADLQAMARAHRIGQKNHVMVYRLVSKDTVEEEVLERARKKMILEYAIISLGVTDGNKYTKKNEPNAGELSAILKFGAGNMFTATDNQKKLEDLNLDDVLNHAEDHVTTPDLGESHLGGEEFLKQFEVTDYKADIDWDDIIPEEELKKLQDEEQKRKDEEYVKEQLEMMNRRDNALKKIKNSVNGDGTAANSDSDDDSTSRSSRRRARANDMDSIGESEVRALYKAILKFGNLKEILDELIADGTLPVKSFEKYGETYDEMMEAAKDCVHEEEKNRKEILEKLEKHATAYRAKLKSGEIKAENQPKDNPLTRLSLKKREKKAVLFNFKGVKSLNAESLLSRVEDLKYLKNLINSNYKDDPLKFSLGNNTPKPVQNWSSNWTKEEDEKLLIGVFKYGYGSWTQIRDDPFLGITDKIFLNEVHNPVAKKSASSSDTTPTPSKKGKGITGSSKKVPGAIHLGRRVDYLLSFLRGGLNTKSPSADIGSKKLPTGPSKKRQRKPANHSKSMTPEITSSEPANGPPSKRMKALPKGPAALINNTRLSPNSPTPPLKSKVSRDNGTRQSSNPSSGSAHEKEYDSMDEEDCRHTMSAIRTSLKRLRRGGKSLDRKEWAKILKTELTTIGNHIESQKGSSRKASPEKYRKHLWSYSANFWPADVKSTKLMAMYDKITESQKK

Sequence of Sialic acid-binding Ig-like lectin 9 (Homo sapiens) (Q9Y336 whole entry): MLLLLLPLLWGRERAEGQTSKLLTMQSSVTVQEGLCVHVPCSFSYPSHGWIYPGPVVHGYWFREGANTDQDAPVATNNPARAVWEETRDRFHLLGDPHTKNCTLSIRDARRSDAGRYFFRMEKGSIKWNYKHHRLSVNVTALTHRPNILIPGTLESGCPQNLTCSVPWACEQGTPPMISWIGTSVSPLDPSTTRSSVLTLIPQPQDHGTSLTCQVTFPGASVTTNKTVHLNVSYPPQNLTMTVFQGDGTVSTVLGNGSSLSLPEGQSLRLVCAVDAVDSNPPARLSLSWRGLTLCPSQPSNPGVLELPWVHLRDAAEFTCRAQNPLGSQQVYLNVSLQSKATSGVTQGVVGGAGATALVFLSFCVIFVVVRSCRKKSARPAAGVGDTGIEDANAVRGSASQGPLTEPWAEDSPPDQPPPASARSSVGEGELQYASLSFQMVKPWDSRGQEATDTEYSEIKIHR
Sequence of Protein translocase subunit SecA (Escherichia coli (strain K12)) (P10408 whole entry): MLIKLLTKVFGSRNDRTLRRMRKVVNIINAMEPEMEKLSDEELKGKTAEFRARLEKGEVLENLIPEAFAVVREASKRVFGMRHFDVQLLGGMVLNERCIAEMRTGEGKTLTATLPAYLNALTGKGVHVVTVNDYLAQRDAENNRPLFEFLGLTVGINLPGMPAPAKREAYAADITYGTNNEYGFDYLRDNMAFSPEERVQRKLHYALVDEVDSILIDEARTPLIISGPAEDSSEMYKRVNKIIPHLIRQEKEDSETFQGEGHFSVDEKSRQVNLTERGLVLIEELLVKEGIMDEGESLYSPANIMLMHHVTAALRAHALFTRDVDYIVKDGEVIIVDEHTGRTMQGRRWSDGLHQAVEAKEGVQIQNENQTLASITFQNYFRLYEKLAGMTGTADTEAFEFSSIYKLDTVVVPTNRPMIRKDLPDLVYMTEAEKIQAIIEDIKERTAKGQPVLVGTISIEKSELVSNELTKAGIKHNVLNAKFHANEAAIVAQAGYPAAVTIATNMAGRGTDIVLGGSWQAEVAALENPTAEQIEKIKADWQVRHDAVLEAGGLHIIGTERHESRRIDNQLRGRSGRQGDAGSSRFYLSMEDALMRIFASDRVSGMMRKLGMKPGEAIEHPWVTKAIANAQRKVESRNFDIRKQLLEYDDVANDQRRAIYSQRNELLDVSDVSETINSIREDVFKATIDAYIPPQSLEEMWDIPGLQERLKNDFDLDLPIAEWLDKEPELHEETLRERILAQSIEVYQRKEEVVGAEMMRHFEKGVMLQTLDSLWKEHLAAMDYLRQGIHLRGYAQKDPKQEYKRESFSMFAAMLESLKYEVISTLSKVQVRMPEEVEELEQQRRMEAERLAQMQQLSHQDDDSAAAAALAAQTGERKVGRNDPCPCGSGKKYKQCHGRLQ

Compound | Percent Effect [1] [%] | Percent Effect [2] [%] | Percent Effect [3] [%] | Percent Effect [4] [%] | Percent Effect [5] [%] | Percent Effect [6] [%] | Percent Effect [7] [%] | Percent Effect [8] [%] | Percent Effect [9] [%] | Percent Effect [10] [%] | Percent Effect [11] [%]
N#Cc1cccc(C(=O)N2CCc3ncc(Cn4cccn4)n3CC2)c1 | -2.76 | -5.33 | 6.89 | -4.2 | -1.74 | -56.1 | 2.22 | -20.1 | -3.12 | -2.5 | -3.63
CC(Cn1ccnc1)NC(=O)C1(c2ccc(F)cc2)CC1 (stereo not given) | -2.91 | 17.7 | -3.38 | -4.39 | 2.93 | -3.42 | 4.83 | -2.07 | 1.48 | 16.5 | -3.1
O=C1CC(c2cccnc2)c2c(c(C(=O)O)cn2-c2ccccc2)N1 (stereo not given) | -3.57 | 6.67 | -32.4 | -0.792 | -3.14 | 6.16 | 14.6 | 11.4 | 3.17 | 10.3 | -8.81
CC(C)Cc1cc(C(=O)N2CCCC(n3cncn3)C2)[nH]n1 (stereo not given) | -1.38 | 11.4 | 6.88 | -0.206 | 1.33 | 10.1 | 2.4 | 0.485 | 5.21 | 12.7 | -22.3
CCc1ncc2c(n1)CN(Cc1nc(C)c(C)o1)CC2 | -3.48 | 2.74 | -53 | -5.63 | -1.76 | 6.82 | 9.94 | 10.1 | 5.38 | 10 | -5.18
Cc1ncc(CN(C)CC2CCCN2c2cccnn2)s1 (stereo not given) | -4.33 | 1.27 | -16.7 | 0.813 | 3.79 | -0.645 | 25.6 | 0.297 | 9.38 | 2.53 | -37.9
CC(C)c1nc(C2CCCN2CC(=O)N2CCc3ccccc32)no1 (stereo not given) | -3.88 | -7.89 | 5.96 | 5.77 | -2.82 | -1.15 | -2.51 | -0.0405 | -3.43 | -4.88 | 6.73
Cc1oncc1C(=O)N1CCC2(CCN(Cc3ccccn3)C2=O)C1 (stereo not given) | -5.3 | -2.74 | -0.544 | 4.81 | -2.78 | -3.19 | 8.82 | 15.6 | 2.08 | 1.24 | -0.071
Cc1csc(NC(=O)CN2CCC(c3ccnn3CCO)CC2)n1 | -4.67 | 25.3 | -7.88 | -3.79 | 4.06 | 0 | 9.42 | 47.6 | 8.37 | 26.6 | -7.33
CC(=O)N1CCCC1c1cccc(Cc2ccccc2F)n1 (stereo not given) | -3.38 | -9.46 | 3.81 | -1.05 | -2.77 | -1.62 | -1.25 | 26.6 | -4.3 | -9.09 | 3.67
